Experimental data taken from PubChem BioAssay (NCI).
This is part of a sample that, as a whole, favours compounds with a hit. Of some 79,000 tested, about 15% had one in any assay. No stated cut-off is given here; in the data, active means growth inhibition above about 70%; inactive means the rest.

Tests used:
[1] = NCI Yeast Anticancer Drug Screen. Data for the rad50 strain (AID 155);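 further: 0% = growth of vehicle-only cultures of the same strain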; conditions: S. cerevisiae rad50 strain growth inhibition; at 50.0 µM; stronger effect = higher value
Method in brief: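 Compounds were tested on a yeast strain with an engineered DNA damage repair alteration; the reported value is growth inhibition normalised to vehicle treatment.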

[2] = NCI Yeast Anticancer Drug Screen. Data for the mec2-1 strain (AID 157); conditions: S. cerevisiae mec2-1 strain, at 50.0 µM, stronger effect = higher value
Method in brief: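 Yeast mec2-1 mutant treated with compound. Readout: growth inhibition vs vehicle controls.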

[3] = NCI Yeast Anticancer Drug Screen. Data for the sgs1 mgt1 strain (AID 161);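 further: 0% = growth of cultures given vehicle only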; conditions: S. cerevisiae sgs1 mgt1 strain, at 50.0 µM, stronger effect = higher value
Method in brief: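 Mutant yeast exposed to compound; growth scored against vehicle-only wells.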

[4] = NCI Yeast Anticancer Drug Screen. Data for the cln2 rad14 strain (AID 165);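 further: 0% = growth equal to vehicle treated cultures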; conditions: S. cerevisiae cln2 rad14 strain, at 50.0 µM, stronger effect = higher value
Method in brief: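 cln2 rad14 yeast strain; compound exposure; growth inhibition read vs vehicle controls.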

[5] = NCI Yeast Anticancer Drug Screen. Data for the bub3 strain (AID 167); conditions: S. cerevisiae bub3 mutant strain, at 50.0 µM, stronger effect = higher value
Method in brief: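 Growth of a checkpoint-deficient yeast mutant is measured after compound exposure. Values represent inhibition relative to vehicle.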

[6] = NCI Yeast Anticancer Drug Screen. Data for the mlh1 rad18 strain (AID 175); conditions: S. cerevisiae mlh1 rad18 strain growth inhibition; at 50.0 µM; stronger effect = higher value
Method in brief: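 Yeast w/ defined DNA-repair lesions; compound exposure; growth vs vehicle controls → % inhibition.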

Measured: growth inhibition

CC1=CCCC(C)(C)C1/C=C\C(C)=N\Nc1ccc([N+](=O)[O-])cc1[N+](=O)[O-] (stereo unspecified)
inactive: [1] 0.55% | [2] -3.3% | [3] -12.3% | [4] -33.9% | [5] -0.15% | [6] 6.3%

O=C(CSCSCC(=O)Nc1ccc(C2=NCCN2)cc1)Nc1ccc(C2=NCCN2)cc1
inactive: [1] 35% | [2] 18.4% | [3] 36.6% | [4] -6.1% | [5] 17.9% | [6] 19.9%

CCC(C)CCOC(=O)c1ccc(N=Cc2ccc(C=Nc3ccc(C(=O)OCCC(C)CC)cc3)cc2)cc1 (stereo unspecified)
inactive: [1] -20.5% | [2] 2.7% | [3] 30% | [4] 11.6% | [5] 43.4% | [6] 29.9%

c1ccc(-c2ccc(-c3c(-c4ccccc4)ccc(-c4ccccc4)c3-c3ccccc3)cc2)cc1
inactive: [1] 20.8% | [2] -0.7% | [3] -10.1% | [4] 20.9% | [5] -2.85% | [6] -1.4%

COc1ccc2cc3n(cc-2c1=O)CCc1cc2c(cc1-3)OCO2
inactive: [1] -8.65% | [2] -3.1% | [3] 5.65% | [4] -14.4% | [5] -6.65% | [6] 1.45%

COC(=O)Nc1cccc(OC(=O)Nc2cccc(Cl)c2)c1
inactive: [1] 10.3% | [2] 25.2% | [3] 26.6% | [4] -2.85% | [5] 31.4% | [6] 1.4%

COc1nc(NC2OC(CO)C(O)C(O)C2O)cc(=O)[nH]1 (stereo unspecified)
inactive: [1] -4.2% | [2] -7.45% | [3] 1.45% | [4] -3.15% | [5] -37.7% | [6] -6.45%

CC(/C=C/c1ccccc1)=N\NC(=O)c1ccccc1
inactive: [1] 44.8% | [2] 5.3% | [3] -5.4% | [4] 4.3% | [5] -15.1% | [6] -47.1%

C=C(C)CBr
inactive: [1] -17.1% | [2] -7.55% | [3] -5.95% | [4] 5.35% | [5] -5.45% | [6] -3.5%

CCOC(=O)c1nc2ccccc2nc1NCc1ccc(OC)c(OC)c1
inactive: [1] 0.65% | [2] 13.1% | [3] -7.75% | [4] 19.7% | [5] -0.05% | [6] -11.4%

CCOC(=O)C1C/C2=C(/CCCCCCCCCC2)SCCCS1 (stereo unspecified)
inactive: [1] 4.35% | [2] 5.2% | [3] -9% | [4] 2.15% | [5] -13.7% | [6] -23.7%

CSC(=NCCCCN=C(NS(=O)(=O)c1ccc(Cl)cc1)SC)NS(=O)(=O)c1ccc(Cl)cc1
inactive: [1] -18.1% | [2] -27% | [3] -16.9% | [4] 13.9% | [5] -8.8% | [6] -11.2%

Cc1cccc(NCN2C(=O)c3ccccc3C2=O)c1
inactive: [1] -1.8% | [2] 8.75% | [3] 3.8% | [4] -16.4% | [5] 18.7% | [6] -1.7%

O=C(CC(c1ccccc1)C(Br)[N+](=O)[O-])c1ccccc1 (stereo unspecified)
inactive: [1] 27.6% | [2] -0.35% | [3] 36.6% | [4] -9.9% | [5] 40% | [6] 32.4%

O=C(Nc1cc(C(F)(F)F)ccc1Cl)N(Cc1ccccc1)c1ccccc1
inactive: [1] -10.3% | [2] -15.9% | [3] -1.35% | [4] -74.2% | [5] -8.2% | [6] -8.7%

CCOC(=O)C1(c2ccccc2)CCNC(=O)CC1 (stereo unspecified)
inactive: [1] 7.65% | [2] 8.2% | [3] 16.2% | [4] -14.1% | [5] 13.5% | [6] 8.6%

O=S(=O)(O)CCNC(=S)C(=S)NCCS(=O)(=O)O
inactive: [1] 29.1% | [2] 14.2% | [3] 7.75% | [4] 6.2% | [5] 8.7% | [6] 5.7%

CCC(C)c1cc(CN(C)C)cc(C(C)CC)c1O (stereo unspecified)
inactive: [1] 13.1% | [2] 1.1% | [3] 16.4% | [4] 13.8% | [5] 3.2% | [6] 9.05%

O=c1cnn(C2OC(C(O)CO)C(O)C2O)c(=O)[nH]1 (stereo unspecified)
inactive: [1] -6.9% | [2] -81.5% | [3] -8.75% | [4] -27.6% | [5] -11.2% | [6] -18.4%

Cc1ccc(NC(=O)OCC(COc2ccc(Cl)cc2Cl)OC(=O)Nc2ccc(C)cc2)cc1 (stereo unspecified)
inactive: [1] -27.8% | [2] -24.9% | [3] -0.55% | [4] 16.1% | [5] 11.2% | [6] 9.05%

COc1cc(NCCN=C(N)NC#N)c2ncccc2c1
inactive: [1] 0.95% | [2] 4.75% | [3] -0.7% | [4] -18.4% | [5] -15.4% | [6] 2.6%

O=C(c1ccccc1)N1C(c2ccccc2)C1(c1ccccc1)C1(c2ccccc2)SCCCS1 (stereo unspecified)
inactive: [1] -17.6% | [2] 14.7% | [3] -13.4% | [4] -61.6% | [5] -0.1% | [6] -1.25%

C=C(CN(C)C)c1ccccn1
inactive: [1] -11.9% | [2] -5.45% | [3] -2.3% | [4] -16.8% | [5] -13.3% | [6] -17.6%

COc1cc(C(=O)O[C@H]2CCC3CCC2N3C)cc(OC)c1OC (stereo partly specified)
inactive: [1] -46.4% | [2] -31.7% | [3] -4.05% | [4] -9.45% | [5] -3.85% | [6] -47%

O=S1(=O)OCCC1C(O)(c1ccccc1)c1ccccc1 (stereo unspecified)
inactive: [1] 1.7% | [2] -3.65% | [3] 6.8% | [4] -49.3% | [5] 11.2% | [6] 16.9%

CCn1c(=O)c2[nH]c(-n3c(Cl)nc4c3c(=O)n(CC)c(=O)n4CC)nc2n(CC)c1=O
inactive: [1] 31.1% | [2] 2.8% | [3] 2.9% | [4] 14.2% | [5] -0.5% | [6] 21.4%

O=[N+]([O-])c1cc(C(F)(F)F)ccc1Oc1cccc(C(F)(F)F)c1
inactive: [1] -13.4% | [2] 2% | [3] 5.6% | [4] -64.8% | [5] 42.6% | [6] 16.9%

N#CCCN(N)S(=O)(=O)c1ccccc1
inactive: [1] 3.7% | [2] 7.65% | [3] 0% | [4] -34.7% | [5] 2.85% | [6] -0.2%

Cc1ccc(-c2c3c(n(C4OC(CO)C(O)C(O)C4O)c(=S)c2C#N)CC(C)(C)CC3=O)cc1 (stereo unspecified)
inactive: [1] 23.5% | [2] 13.7% | [3] -4.45% | [4] -8.95% | [5] 9.15% | [6] 11.8%

CC(Cc1nc2ccccc2[nH]1)Cc1nc2ccccc2[nH]1
inactive: [1] -7% | [2] 17.4% | [3] 7.1% | [4] 21.4% | [5] 2.3% | [6] 15.6%

NC(N)=N/N=C/c1oc(-c2ccc(S(=O)(=O)O)o2)c(-c2ccc(S(=O)(=O)O)o2)c1[N+](=O)[O-]
inactive: [1] -21.4% | [2] 9.6% | [3] -22% | [4] 6.6% | [5] -3.35% | [6] 0.95%

Cc1cc(O)ccc1N=Nc1ccc(S(=O)(=O)O)cc1
inactive: [1] -26.8% | [2] -10.2% | [3] -10.6% | [4] 2.55% | [5] 4.55% | [6] -12.5%

CC(C)(C)OC(=O)Cc1ccc2c(ccn2Cc2ccccc2)c1
inactive: [1] -26.2% | [2] -29.6% | [3] -10.9% | [4] -22.1% | [5] 4.65% | [6] -20%

CCOC(=O)CN(c1scc(-c2ccccc2)c1C(=O)OCC)S(=O)(=O)c1ccc(C)cc1
inactive: [1] -15.7% | [2] -28.6% | [3] 0.05% | [4] -57.6% | [5] -2.7% | [6] 0.85%

CC(=O)ON(C(=O)c1ccccc1)c1ccccc1
inactive: [1] -1.7% | [2] 0.95% | [3] 4.3% | [4] -5.15% | [5] 7.05% | [6] 12.1%

O=C1OC(Cc2ccccc2)=N/C1=C/c1ccccc1
inactive: [1] 9.05% | [2] 0.8% | [3] 1.15% | [4] -9% | [5] 2.7% | [6] 4.55%

O=C(O)C1=C(C(=O)Nc2ccc(NC(=O)C3=C(C(=O)O)C4C=CC3C4)cc2)C2C=CC1C2
inactive: [1] -0.75% | [2] -0.35% | [3] -6.3% | [4] -28.4% | [5] 0.25% | [6] 9.95%

CCN1CCC(O)(c2ccc(Oc3ccc(F)cc3)cc2)C(C(=O)c2ccc(Oc3ccc(F)cc3)cc2)C1 (stereo unspecified)
inactive: [1] 20.1% | [2] 2.9% | [3] 14.6% | [4] 5.95% | [5] 5.65% | [6] 29.9%

Cc1sc2c(c1C)/C(=N\O)c1cccn1-2
inactive: [1] -0.05% | [2] -3.4% | [3] 34% | [4] 26% | [5] 14.4% | [6] -11.6%

O=S(=O)(O)CCS(=O)(=O)O
inactive: [1] -15.8% | [2] -19.3% | [3] -3.85% | [4] -51.3% | [5] 1.45% | [6] -45.9%

COc1cccc(N(CCO)C2CCCCC2)c1
inactive: [1] 12.8% | [2] 4.2% | [3] 18.2% | [4] 15.7% | [5] 10.9% | [6] 2%
